Holding throughout (set-up): scale not given: direction of the effect not stated beside the values
Assay [1] concerns the target Protein translocase subunit SecA (Escherichia coli (strain K12)) (UniProt P10408). Nature of the assay: Assay to Identify E. coli SecA ATPase Inhibitors. In kind it is functional. Conditions: 30 µM.
Assay [2] concerns the target T1, Ubiquitin-activating enzyme e1, putative (Leishmania donovani (strain BPK282A1)) (UniProt E9BSI1).
T1 sequence (whole entry): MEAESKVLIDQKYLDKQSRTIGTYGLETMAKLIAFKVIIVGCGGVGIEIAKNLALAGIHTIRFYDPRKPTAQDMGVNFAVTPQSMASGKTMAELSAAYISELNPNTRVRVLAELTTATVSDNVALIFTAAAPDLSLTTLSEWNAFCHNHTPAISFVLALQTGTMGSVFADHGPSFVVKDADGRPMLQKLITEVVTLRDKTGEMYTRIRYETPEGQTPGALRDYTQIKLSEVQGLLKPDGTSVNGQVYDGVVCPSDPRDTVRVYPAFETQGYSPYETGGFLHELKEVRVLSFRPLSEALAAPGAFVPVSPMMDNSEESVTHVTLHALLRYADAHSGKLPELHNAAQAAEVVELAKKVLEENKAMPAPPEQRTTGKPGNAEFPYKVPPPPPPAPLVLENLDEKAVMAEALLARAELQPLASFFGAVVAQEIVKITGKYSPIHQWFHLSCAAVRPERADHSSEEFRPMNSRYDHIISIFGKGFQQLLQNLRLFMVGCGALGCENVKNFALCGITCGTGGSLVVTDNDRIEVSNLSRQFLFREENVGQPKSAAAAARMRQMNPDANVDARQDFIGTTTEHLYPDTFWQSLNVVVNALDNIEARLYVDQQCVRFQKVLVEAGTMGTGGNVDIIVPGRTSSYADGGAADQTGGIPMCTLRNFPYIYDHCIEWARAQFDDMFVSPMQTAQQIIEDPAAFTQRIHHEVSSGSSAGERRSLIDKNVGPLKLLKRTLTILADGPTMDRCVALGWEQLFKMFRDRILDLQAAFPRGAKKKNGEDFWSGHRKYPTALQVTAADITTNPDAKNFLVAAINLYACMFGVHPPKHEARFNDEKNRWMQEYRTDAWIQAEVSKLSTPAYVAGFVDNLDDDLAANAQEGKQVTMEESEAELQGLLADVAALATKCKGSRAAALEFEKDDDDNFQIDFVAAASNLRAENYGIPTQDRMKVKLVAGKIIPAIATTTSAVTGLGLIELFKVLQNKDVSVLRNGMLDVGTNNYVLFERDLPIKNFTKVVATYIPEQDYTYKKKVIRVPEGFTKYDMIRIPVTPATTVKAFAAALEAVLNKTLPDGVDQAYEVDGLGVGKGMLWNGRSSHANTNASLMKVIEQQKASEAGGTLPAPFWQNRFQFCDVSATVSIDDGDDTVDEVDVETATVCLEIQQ
Briefly: Leishmania donovani Ubiquitin Activating Enzyme (LdE1). In kind it is functional. Conditions: 30 µM.

Assay [3] has as its target AMP-activated protein kinase, AMPK (Homo sapiens) (UniProt P54646+O43741+P54619+Q9UGJ0+Q9Y478+Q13131+Q9UGI9). Briefly: AMP-dependent Kinase enzyme assay. An in vitro enzyme assay that detects ADP turnover that is directly proportional to AMPK activity. This uses naive AMPK that is activated during the assay with MK-8722. Conditions: 30 µM. Format: functional.
For assay [4], the target named is Sialic acid-binding Ig-like lectin 9 (Homo sapiens) (UniProt Q9Y336). Briefly: Hs-Siglec9 ALPHAscreen SOP 20170721. Conditions: 10 µM.
Sequence of Sialic acid-binding Ig-like lectin 9 (Homo sapiens) (Q9Y336 whole entry): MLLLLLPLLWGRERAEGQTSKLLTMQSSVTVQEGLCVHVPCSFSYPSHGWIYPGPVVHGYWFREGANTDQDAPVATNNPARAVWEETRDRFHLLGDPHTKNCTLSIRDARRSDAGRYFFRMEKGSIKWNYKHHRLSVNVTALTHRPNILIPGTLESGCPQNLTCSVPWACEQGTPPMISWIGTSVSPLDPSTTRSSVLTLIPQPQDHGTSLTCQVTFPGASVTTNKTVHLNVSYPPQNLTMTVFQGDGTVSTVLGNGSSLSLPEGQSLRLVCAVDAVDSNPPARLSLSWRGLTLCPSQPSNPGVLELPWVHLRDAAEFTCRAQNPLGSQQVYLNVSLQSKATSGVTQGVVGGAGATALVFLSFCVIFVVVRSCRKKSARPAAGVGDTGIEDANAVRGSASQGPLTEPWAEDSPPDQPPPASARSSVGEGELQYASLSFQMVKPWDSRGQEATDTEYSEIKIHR
Another assay concerns Trypanosoma cruzi. Briefly: Trypanosoma cruzi phosphomannomutase and mannose-1-phosphate guanylyltransferase assay. Format: functional. Conditions: 10 µM.
The target in assay [5] is T2, Arginase-2, mitochondrial (Homo sapiens) (UniProt P78540).
T2 sequence (whole entry): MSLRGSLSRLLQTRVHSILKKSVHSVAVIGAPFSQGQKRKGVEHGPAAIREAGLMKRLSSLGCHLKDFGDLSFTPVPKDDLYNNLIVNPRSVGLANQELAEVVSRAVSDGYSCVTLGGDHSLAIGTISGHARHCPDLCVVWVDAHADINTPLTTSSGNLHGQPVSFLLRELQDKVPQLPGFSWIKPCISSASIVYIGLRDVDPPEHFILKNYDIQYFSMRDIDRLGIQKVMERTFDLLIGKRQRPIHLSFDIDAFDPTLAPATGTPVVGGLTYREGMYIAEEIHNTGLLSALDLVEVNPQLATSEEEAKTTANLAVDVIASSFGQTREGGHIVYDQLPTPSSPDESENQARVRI
Nature of the assay: in vitro enzyme assay to detect the production of urea directly proportional to the activity of Arginase II. Further: in the data most compounds retested in dose-response had high values. In kind it is functional. Conditions: 33.3 µM.

Assay [6] addresses T3, Proteasome subunit beta (Trypanosoma cruzi) (UniProt O96673).
T3 sequence (whole entry): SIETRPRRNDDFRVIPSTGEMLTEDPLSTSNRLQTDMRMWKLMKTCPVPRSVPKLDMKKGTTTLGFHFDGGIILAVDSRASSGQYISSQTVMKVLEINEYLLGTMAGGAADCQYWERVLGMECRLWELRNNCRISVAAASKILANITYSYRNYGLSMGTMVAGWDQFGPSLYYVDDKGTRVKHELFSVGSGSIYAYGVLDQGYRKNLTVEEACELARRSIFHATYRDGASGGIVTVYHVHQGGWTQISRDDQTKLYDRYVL
Briefly: Trypanosoma cruzi proteasome chymotrypsin-like activity (TcProtChymo) assay. Further: in the data most compounds retested in dose-response had high values. In kind it is functional. Conditions: 9.37 µM.

The species entered for another assay is Homo sapiens. Briefly: To identify inhibition of the IFN signalling (Jak-Stat) pathway via expression of an eGFP reporter gene under the control of an IFN-stimulated response element (ISRE) containing MxA promoter. Format: functional. Conditions: 30 µM.
The target of assay [7] is T4, Tyrosyl-tRNA synthetase, putative (Trypanosoma cruzi (strain CL Brener)) (UniProt Q4DSP6).
T4 sequence (whole entry): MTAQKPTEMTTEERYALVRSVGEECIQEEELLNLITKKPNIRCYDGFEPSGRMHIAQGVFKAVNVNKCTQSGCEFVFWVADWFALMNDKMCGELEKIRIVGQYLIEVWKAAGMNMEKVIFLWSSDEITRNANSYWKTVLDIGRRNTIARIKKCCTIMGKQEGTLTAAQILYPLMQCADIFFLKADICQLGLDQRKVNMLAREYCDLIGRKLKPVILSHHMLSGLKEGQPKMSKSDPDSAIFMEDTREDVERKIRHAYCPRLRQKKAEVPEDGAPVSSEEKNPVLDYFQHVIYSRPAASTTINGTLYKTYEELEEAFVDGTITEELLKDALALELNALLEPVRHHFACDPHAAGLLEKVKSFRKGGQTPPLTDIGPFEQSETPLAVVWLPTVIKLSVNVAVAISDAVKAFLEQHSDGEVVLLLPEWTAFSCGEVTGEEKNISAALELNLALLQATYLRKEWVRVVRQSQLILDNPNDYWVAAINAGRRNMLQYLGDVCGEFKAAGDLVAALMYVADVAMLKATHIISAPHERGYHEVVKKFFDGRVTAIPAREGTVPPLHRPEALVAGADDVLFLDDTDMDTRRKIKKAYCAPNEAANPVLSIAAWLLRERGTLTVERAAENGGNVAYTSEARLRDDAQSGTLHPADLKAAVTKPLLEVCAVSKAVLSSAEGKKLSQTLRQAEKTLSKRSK
Nature of the assay: Trypanosoma cruzi tyrosyl tRNA synthetase (TcYRS) _High Tyrosine SOP. Further: in the data most compounds retested in dose-response had high values. Conditions: 30 µM. In kind it is functional.

Assay [8] has as its target T4, Tyrosyl-tRNA synthetase, putative (Trypanosoma cruzi (strain CL Brener)). Nature of the assay: Trypanosoma cruzi tyrosyl tRNA synthetase (TcYRS) SOP. Format: functional. Conditions: 30 µM.
Assay [9] deals with Chromo domain-containing protein 1 (Saccharomyces cerevisiae (strain ATCC 204508 / S288c) (Baker's yeast)) (UniProt P32657). Nature of the assay: ScCHD-1 Enzyme Inhibition Assay. Further: in the data most compounds retested in dose-response had high values. Format: functional. Conditions: 30 µM.
Sequence of Chromo domain-containing protein 1 (Saccharomyces cerevisiae (strain ATCC 204508 / S288c) (Baker's yeast)) (P32657 whole entry, the tested form may be a part): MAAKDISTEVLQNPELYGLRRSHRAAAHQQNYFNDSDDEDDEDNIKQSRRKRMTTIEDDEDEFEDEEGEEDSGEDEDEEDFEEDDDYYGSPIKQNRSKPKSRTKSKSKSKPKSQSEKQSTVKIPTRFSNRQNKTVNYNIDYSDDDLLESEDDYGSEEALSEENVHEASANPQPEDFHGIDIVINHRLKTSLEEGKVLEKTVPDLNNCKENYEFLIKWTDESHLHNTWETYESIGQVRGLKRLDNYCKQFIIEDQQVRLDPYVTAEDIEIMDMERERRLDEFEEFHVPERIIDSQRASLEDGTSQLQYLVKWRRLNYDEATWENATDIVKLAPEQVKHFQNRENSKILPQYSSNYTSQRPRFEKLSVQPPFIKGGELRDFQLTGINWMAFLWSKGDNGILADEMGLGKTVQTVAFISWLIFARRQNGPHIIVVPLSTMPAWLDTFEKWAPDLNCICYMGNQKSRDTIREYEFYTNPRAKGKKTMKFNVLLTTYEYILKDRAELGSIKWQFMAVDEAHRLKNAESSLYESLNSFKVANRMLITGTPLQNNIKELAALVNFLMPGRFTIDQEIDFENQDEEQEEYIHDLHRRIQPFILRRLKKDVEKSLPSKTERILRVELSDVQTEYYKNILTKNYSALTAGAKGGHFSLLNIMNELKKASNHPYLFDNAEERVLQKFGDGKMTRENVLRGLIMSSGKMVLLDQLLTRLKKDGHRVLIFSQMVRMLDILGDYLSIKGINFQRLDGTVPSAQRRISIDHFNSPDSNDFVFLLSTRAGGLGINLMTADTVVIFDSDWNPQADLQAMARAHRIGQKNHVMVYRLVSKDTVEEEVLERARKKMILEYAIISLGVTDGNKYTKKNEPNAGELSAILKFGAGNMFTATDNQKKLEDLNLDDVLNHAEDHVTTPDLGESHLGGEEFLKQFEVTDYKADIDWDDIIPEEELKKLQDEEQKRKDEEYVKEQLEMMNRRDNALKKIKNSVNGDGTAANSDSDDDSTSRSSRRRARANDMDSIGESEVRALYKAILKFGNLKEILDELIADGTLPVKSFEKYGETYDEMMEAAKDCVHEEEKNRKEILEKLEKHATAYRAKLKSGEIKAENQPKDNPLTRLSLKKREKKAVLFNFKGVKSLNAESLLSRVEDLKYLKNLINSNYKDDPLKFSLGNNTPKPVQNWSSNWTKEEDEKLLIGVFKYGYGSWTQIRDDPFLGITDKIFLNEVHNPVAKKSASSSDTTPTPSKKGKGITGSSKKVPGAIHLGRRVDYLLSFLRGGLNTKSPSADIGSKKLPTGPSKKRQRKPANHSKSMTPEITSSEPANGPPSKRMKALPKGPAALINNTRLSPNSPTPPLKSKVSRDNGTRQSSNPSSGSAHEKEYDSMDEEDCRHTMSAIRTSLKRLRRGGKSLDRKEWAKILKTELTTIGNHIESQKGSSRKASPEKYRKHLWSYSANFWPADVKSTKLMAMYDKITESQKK

SMILES strings stand for the structures. For some of these results: Results with a measured potency or affinity are listed apart.

This passage reports Percent Effect results from ChEMBL document CHEMBL3988442, “University of Dundee, Small-Polar-MMV Screening Library” (2021).

Sequence of Protein translocase subunit SecA (Escherichia coli (strain K12)) (P10408 whole entry): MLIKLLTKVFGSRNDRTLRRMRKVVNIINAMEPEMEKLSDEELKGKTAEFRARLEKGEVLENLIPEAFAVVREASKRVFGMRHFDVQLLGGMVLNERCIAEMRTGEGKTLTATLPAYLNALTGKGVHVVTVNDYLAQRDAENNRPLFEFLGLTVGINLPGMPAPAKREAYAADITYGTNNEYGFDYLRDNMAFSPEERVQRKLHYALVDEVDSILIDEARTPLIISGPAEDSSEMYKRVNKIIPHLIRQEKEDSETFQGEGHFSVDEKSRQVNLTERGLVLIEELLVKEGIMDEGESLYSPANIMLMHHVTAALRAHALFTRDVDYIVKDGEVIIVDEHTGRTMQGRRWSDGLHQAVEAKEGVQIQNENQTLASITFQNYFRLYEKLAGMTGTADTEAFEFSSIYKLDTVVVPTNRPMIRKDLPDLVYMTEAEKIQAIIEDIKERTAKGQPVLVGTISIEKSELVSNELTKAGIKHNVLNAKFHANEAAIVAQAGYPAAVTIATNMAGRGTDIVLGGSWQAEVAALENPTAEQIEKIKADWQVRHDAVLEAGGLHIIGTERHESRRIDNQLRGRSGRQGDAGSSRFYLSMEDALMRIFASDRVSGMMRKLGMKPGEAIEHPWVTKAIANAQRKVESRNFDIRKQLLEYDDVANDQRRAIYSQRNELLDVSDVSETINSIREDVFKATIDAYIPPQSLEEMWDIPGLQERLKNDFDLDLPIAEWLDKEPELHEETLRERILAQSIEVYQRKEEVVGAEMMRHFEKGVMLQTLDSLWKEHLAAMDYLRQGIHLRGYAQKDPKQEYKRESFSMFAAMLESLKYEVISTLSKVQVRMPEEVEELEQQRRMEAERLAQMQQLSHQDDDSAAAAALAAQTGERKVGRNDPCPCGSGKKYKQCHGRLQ

In the case of `CS(=O)(=O)NCC(=O)N1CCCC1c1noc(C2CC2)n1` (stereo not drawn), the Percent Effect in [1] is -3.88%; in assay [2], 16%; in assay [3], -6.02%; in assay [4], 25.8%; with Trypanosoma cruzi it was 4.19%; in assay [5], 41.1%. Further, the Percent Effect in assay [6] was 5.58%; in the assay listed under Homo sapiens it was 0.475%; in assay [7] it was 4.92%; in assay [8], 13.6%; in assay [9], -6.99%.
As to `COc1cccc(C2CC(=O)Nc3nc(N)sc32)c1OC` (stereo not drawn), the Percent Effect in assay [1] was 70.6%; in [2], 26.3%; in assay [3], -56.4%; in assay [4], -2.19%; with Trypanosoma cruzi, 7.3%; in assay [5] it was 21.3%. Besides, the Percent Effect in assay [6] was 10.3%; in the assay filed under Homo sapiens, -3.92%; in [7] it was -4.25%; in assay [8], -36.4%; in assay [9] it was -8.65%.
On to `COCCCN(C)Cc1nc2c(cnn2C)c(=O)[nH]1`, for which the Percent Effect in assay [1] is -5.54%; in assay [2], 21.1%; in [3] it was -0.426%; in [4], -2.13%; in the assay on Trypanosoma cruzi, 7.75%; in [5] it was 3.96%. Moreover, the Percent Effect was 18.4% in assay [6]; -3.84% in the assay listed under Homo sapiens; 2.46% in [7]; 25.9% in assay [8]; -9.74% in assay [9].
Turning to `CC(NC(=O)N(C)Cc1ccsc1)c1ccc2c(c1)NC(=O)CO2` (stereo not drawn), the Percent Effect in [1] is -2.37%; in assay [2], 13.2%; in [3] it was 0.427%; in [4], 7.9%; in the assay on Trypanosoma cruzi, 6.39%; in [5] it was 1.15%. The Percent Effect is 8.52% in [6]; 9.49% in the assay filed under Homo sapiens; 5.39% in assay [7]; 19.5% in assay [8]; -10.1% in assay [9].
Turning to `Cn1cc(CN2C[C@@H]3CN(Cc4ccoc4)CCO[C@@H]3C2)cn1`, the Percent Effect in assay [1] was -1.93%; in assay [2], 7.79%; in assay [3], 7.44%; in assay [4], 0.861%; in the assay on Trypanosoma cruzi it was -2.07%; in [5], 7.1%. In addition, the Percent Effect was 1.57% in [6]; 10.9% in the assay filed under Homo sapiens; 0% in [7]; 16.7% in [8]; -4.4% in [9].
For the molecule `Cc1nn(C)c(C)c1CNCc1ccnc(N2CCOCC2)c1`, the Percent Effect in [1] is -6.06%; in [2], 1.27%; in assay [3] it was 2.39%; in assay [4] it was -0.497%; in the assay with Trypanosoma cruzi it was 2.56%; in assay [5] it was -0.645%. Besides, the Percent Effect in assay [6] was -1.03%; in the assay filed under Homo sapiens, 24%; in assay [7], -1.04%; in assay [8] it was -2.53%; in [9], -31.5%.
Regarding `CNS(=O)(=O)c1cc(C(=O)NC2CCOc3ccccc32)cc(C)c1C` (stereo not drawn), the Percent Effect is -6.38% in assay [1]; -2.63% in assay [2]; 13.9% in [3]; -3.37% in assay [4]; -3.41% in the assay with Trypanosoma cruzi; -4.73% in [5]. The Percent Effect in assay [6] is 8.53%; in the assay filed under Homo sapiens, -0.414%; in assay [7] it was 4.25%; in [8], 7.79%; in assay [9] it was 7.83%.
Regarding `O=C(NCc1ccco1)[C@H]1C[C@H]2OCC[C@H]2N(C(=O)c2ccco2)C1`, the Percent Effect in [1] was -4.08%; in assay [2], -2.67%; in assay [3], 12.4%; in assay [4], 1.43%; in the assay on Trypanosoma cruzi, -3.09%; in [5] it was -50.4%. For the same molecule, the Percent Effect is 12% in [6]; -6.88% in the assay listed under Homo sapiens; -3.12% in assay [7]; -5% in assay [8]; 63.9% in [9].
